The results in this text go back to PubChem BioAssay AID651550 (National Center for Advancing Translational Sciences (NCATS), 2012).

In all, about 360,000 compounds went through this assay and about 1,100 (0.31%) were called active. Cut-off read from the data, not from the text of the source: active = activity change below about -80%; inconclusive = mostly about -51% to -80%; inactive = weaker than that. What follows is part of a selection rich in actives, with near analogues and random picks from the rest.
% is set by controls: 0 for no effect and ±100 for the full control effect.

For the test, the target named is RAC-alpha serine/threonine-protein kinase (Homo sapiens) (UniProt P31749). Put plainly: HTS Assay for Inhibitors of Akt Phophorylation: Primary Screen. The settings on record: Neuro2A IGF-stimulated pAkt S473 HTRF, 20 min; at 50 µM, stronger effect = lower value. In outline: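 Single-point screen (50 µM final compound) in Neuro2A cells stimulated 20 min with 6 nM IGF at 37 deg C. After lysis, Ser473-phosphorylated Akt read by HTRF (ex 330 nm, em 615/665 nm) as the 665/615 ratio.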
As to `CCc1ccccc1N(CC(=O)NCCSCc1ccco1)S(C)(=O)=O`, the activity change result was “inactive”.

With `Cc1cccc(NC(=O)C2CCCN2S(=O)(=O)c2ccc(F)cc2)c1C` (stereo unspecified), the activity change was -118% (active).

Take `Cc1ccc(N(C(=O)CNC(=O)c2ccco2)C(C(=O)NC2CCCC2)c2ccncc2)cc1` (stereo unspecified): the activity change entry is “inactive”.

For `CCC(c1nc2ccccc2[nH]1)n1c(=O)c(-c2cccs2)nc2ccccc21` (stereo unspecified), the activity change result was “inactive”.

Take `CC(=O)C[C@@H]1OC[C@H](C)N1S(=O)(=O)c1ccc(C)cc1`: the activity change result was “inactive”.

As to `Cc1nnc(N/N=C/c2ccccn2)[nH]c1=O`, the activity change result is “inactive”.

As for `Cc1ccc2c(c1)N(C(=O)CCC(=O)NCc1cccnc1)CCO2`, the activity change entry was “inactive”.

Regarding `CCCCCc1c(-c2ccc(OC)c(OC)c2)ncn1CCc1ccccc1OC`, the activity change entry is “inactive”.

Turning to `COc1cccc(N(CC(=O)N2CCc3ccccc3C2)S(C)(=O)=O)c1`, the activity change is -106% (active).

Consider `CN(C(=O)C1CCN(c2ncnc3c2nc2n3CCCCC2)CC1)C1CCCCC1`, for which the activity change entry was “inactive”.

For `CCCCNC(=S)N/N=C1\CCCCc2ccccc21`, the activity change result was “inactive”.

Turning to `Cc1ccc(S(=O)(=O)N2CC3C(=O)C[C@@H](c4ccccc4Cl)N(S(=O)(=O)c4ccc(C)cc4)C3CC2c2ccccc2)cc1` (stereo partly specified), the activity change result is “inactive”.

With `O=C(NCc1ccccc1)C(c1ccc(F)cc1)N1CCN(C(=O)C2CCCO2)CC1` (stereo unspecified), the activity change result was “inactive”.

As to `NNC(=O)CSc1nnc(-c2ccccc2)n1-c1ccccc1`, the activity change result is “inactive”.

Consider `COc1ccccc1P(=O)(c1ccccc1)c1ccccc1NC(C)=O` (stereo unspecified), for which the activity change result is “inactive”.

Consider `Cc1cccc(C(=O)OC(C)CN2CCCC2)c1` (stereo unspecified), for which the activity change result is “inactive”.

Turning to `Cc1cc(NC(=O)CSc2nc(C(C)C)nc3sc4c(c23)CCC(C)C4)no1` (stereo unspecified), the activity change is -89.6% (active).

Take `Cc1ccc(-c2nc(C#N)c(NCCCn3ccnc3)o2)cc1`: the activity change entry was “inactive”.

On to `O=C(COC(=O)c1cc([N+](=O)[O-])ccc1NCc1ccccc1)NC1CCCCC1`, for which the activity change entry was “inactive”.

Take `Cc1nc2cc(NC(=O)CSc3nc4c(C)cccc4cc3C#N)ccc2s1`: the activity change was -95.1% (active).

Regarding `CCOc1ccccc1NC(=O)CCS(=O)(=O)c1cccc2nsnc12`, the activity change result was “inactive”.

Turning to `Cc1cc(C)cc(NC(=O)N2CCC(NC(=O)c3ccc(F)cc3)CC2)c1`, the activity change was -96.8% (active).

In the case of `O=C(COC(=O)c1cc2c(s1)CCCC2)NCc1ccccc1Cl`, the activity change result was “inactive”.

As for `COc1ccc(NC(=O)C(c2ccncc2)n2c(=O)c(-c3cc4ccccc4[nH]3)nc3ccccc32)cc1` (stereo unspecified), the activity change result is “inactive”.

On to `CCc1cccc(NC(=S)N(CCN(C)C)C2CCN(C(C)C)CC2)c1`, for which the activity change result is “inactive”.

`CC1=NN(C(C)C)C(=O)C1`: the activity change is -118% (active).

`CCC(C(=O)NCc1ccccc1)n1c(Cc2cc(F)cc(F)c2)nc2ccccc21` (stereo unspecified): the activity change entry was “inactive”.

As for `COc1ccccc1NC(=O)C1CCN(C(=O)c2ccc(C(C)(C)C)cc2)CC1`, the activity change entry is “inactive”.

In the case of `COC(=O)c1c(C)[nH]c(C(=O)/C=C/c2ccc(Cl)cc2)c1C`, the activity change result was “inactive”.

Regarding `Cc1cccc2nc(CNc3ccc(F)cc3)cn12`, the activity change is -128% (active).

On to `CS(=O)(=O)N(CC(=O)N1CCc2ccccc2C1)c1ccc(Br)cc1`, for which the activity change result was “inactive”.

On to `COc1ccc(-c2cc3c(c4c2ccn4C)C2CCC3C2)cn1` (stereo unspecified), for which the activity change result was “inactive”.

In the case of `Brc1ccc(-c2csc(N/N=C/c3cccnc3)n2)cc1`, the activity change entry is “inactive”.

For the compound `O=C(CCn1ccc([N+](=O)[O-])n1)Nc1nccs1`, the activity change result is “inactive”.

`CCc1c(Nc2ccccc2C)nc(N)[nH]c1=O`: the activity change entry is “inactive”.

`CCCc1ccc(-c2csc(NC(=O)Cc3cccs3)n2)cc1`: the activity change is -105% (active).

With `Cc1cccc(NC(=O)CSc2nc3c(c(=O)[nH]2)CCCC3)c1C`, the activity change result is “inactive”.

As to `CCOC(=O)N1CCN(C(=O)C[C@@H]2C[C@@]3(C(=O)OC)CC(C)(C)CC=C3N(Cc3ccco3)C2=O)CC1`, the activity change result was “inactive”.

As for `Cc1cccc(NC(=O)C2CCCN(C(=O)Nc3ccc(F)cc3)C2)c1C` (stereo unspecified), the activity change entry was “inactive”.

In the case of `O=C1CC2(CCCC2)C(=O)N1CN1CCN(S(=O)(=O)c2ccc(F)cc2F)CC1`, the activity change entry is “inactive”.

Consider `CCOC(=O)C1CCN(C(=O)C2CCN(S(=O)(=O)c3c(C)noc3C)CC2)CC1`, for which the activity change entry was “inactive”.

`CC(OC(=O)c1c(F)cccc1F)C(=O)NCCC1=CCCCC1` (stereo unspecified): the activity change result is “inactive”.

For the compound `CCOC(=O)[C@]12CCCC=C1N(CCC1=CCCCC1)C(=O)[C@H](CC(=O)N1CCN(C(=O)c3ccco3)CC1)C2`, the activity change entry is “inactive”.

Consider `CCC(C)CN1C(=O)CN(S(C)(=O)=O)CC1(C)C(=O)Nc1ccc2c(c1)OCCO2` (stereo unspecified), for which the activity change entry is “inactive”.

`CCn1cc(C(=O)NC2CCCCCC2)c(=O)c2cc(S(=O)(=O)N3CCCCC3)ccc21`: the activity change entry is “inactive”.

As to `Cc1ccc(Cc2nnc(SCC(=O)Nc3ccc(C)cc3C)[nH]c2=O)cc1`, the activity change result was “inactive”.

`Cc1ccc(-c2c3c(=O)n(C)c(=O)n(C)c3cn2-n2cnnc2)cc1`: the activity change was -111% (active).

On to `O=C(c1ccc2c(c1)C(=O)N(c1ccc(Cl)cc1)C2=O)N1CCN(c2ccccn2)CC1`, for which the activity change was -121% (active).

With `O=C(CN1C(=O)CCS(=O)(=O)c2ccccc21)NCc1ccc(F)cc1`, the activity change was 11.8% (inactive).

Turning to `CC(=O)Nc1ccc(S(=O)(=O)N(C)CC(=O)NCCC2=CCCCC2)cc1`, the activity change result is “inactive”.

Take `CN(c1ccc(C(=O)N2CCc3ccccc3C2)cc1)S(C)(=O)=O`: the activity change is -108% (active).

Turning to `COc1ccc(CCNC(=O)COc2ccc3c(c2)OCO3)cc1`, the activity change result is “inactive”.

Consider `CC1(C(=O)O)CCCN(C(=O)/C=C/c2ccccc2)C1` (stereo unspecified), for which the activity change entry was “inactive”.

Turning to `Cc1cccc(C)c1NC(=O)C(c1cccc2ccccc12)n1c(=O)c(-c2ccco2)nc2ccccc21` (stereo unspecified), the activity change entry is “inactive”.

Regarding `Cc1ccnc(NC(=O)CCC(=O)N(CC(=O)NCc2ccccc2)Cc2ccco2)c1`, the activity change entry was “inactive”.

Consider `Cc1cc(OCCOc2cccc3cccnc23)c(C)cc1Cl`, for which the activity change entry was “inactive”.

For the compound `CCOC(=O)[C@]12CCCC=C1N(CCC1=CCCCC1)C(=O)[C@H](CC(=O)NCCCCc1ccccc1)C2`, the activity change entry is “inactive”.

Regarding `Cc1onc(-c2ccccc2)c1C(=O)N=C(N)c1ccc(Cl)cc1`, the activity change entry is “inactive”.

For `Cc1cn(C)c(=O)n(C)c1=O`, the activity change result is “inactive”.

Turning to `FC(F)(F)c1cc(-c2cccs2)nc(NCc2ccco2)n1`, the activity change is -2.47% (inactive).

With `COc1ccccc1N1CCN(C(=O)CSc2ncnc3c2cnn3-c2ccc(C)c(C)c2)CC1`, the activity change entry is “inactive”.
